This is part of a sample that, as a whole, favours compounds with a hit. Of some 83,000 tested, about 20% had one in any assay.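 Single-dose data. Exposure time 48 hours. Values below 10 considered active.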 A number with no mark means an inactive call. Calls of active or inactive are those of the source.

Test systems include HCT-15 colon; HT29 colon; SNB-19 CNS; U251 CNS; PC-3 prostate; SK-MEL-5 melanoma; UACC-62 melanoma; SK-MEL-28 melanoma; SK-MEL-2 melanoma; EKVX NSCLC; SN12C renal; UO-31 renal; TK-10 renal; ACHN renal; CAKI-1 renal; A498 renal; MOLT-4 leukemia; CCRF-CEM leukemia; LOX IMVI melanoma.
Assay in all cases: NCI-60 one-dose screen, 48 h (100 = growth as untreated, 0 = no growth, -100 = all killed)
Holding throughout (conditions): 10 µM unless noted

Regarding `Clc1cc(Cl)cc(-c2ccc(-c3ccc(/C=N/NC4=NCCN4)cc3)s2)c1`, the growth in the assay with HCT-15 colon was -62.4% (active); in the assay with HT29 colon, 0.288% (active); in the assay with SNB-19 CNS it was 53.2%; in the assay on U251 CNS, -79% (active); with PC-3 prostate, 35.1%; in the assay on SK-MEL-5 melanoma, 88.1%. Further, the growth in the assay on UACC-62 melanoma is 68.1%; with SK-MEL-28 melanoma, 97.3%; in the assay on SK-MEL-2 melanoma, 101%; in the assay on EKVX NSCLC, 92.6%; in the assay on SN12C renal it was 25.9%; in the assay on UO-31 renal, 53.6%. Moreover, the growth in the assay on TK-10 renal was 47%; with ACHN renal it was 59%; in the assay with CAKI-1 renal it was 58.4%; with A498 renal, 88%; in the assay with MOLT-4 leukemia it was 14.7%.

For the molecule `C=C1C(=O)O[C@H]2[C@H]1CC/C(Cn1cc(CNC(=O)Cc3cn(C(=O)c4ccc(Cl)cc4)c4ccc(OC)cc34)nn1)=C\CC[C@@]1(C)O[C@@H]21`, the growth is 52.3% in the assay on HCT-15 colon; -57.4% (active) in the assay with HT29 colon; 47% in the assay on SNB-19 CNS; 14.2% in the assay on U251 CNS; 7.48% (active) in the assay on PC-3 prostate; 48.8% in the assay on SK-MEL-5 melanoma. Moreover, the growth in the assay with UACC-62 melanoma is 8.27% (active); with SK-MEL-28 melanoma it was -56.9% (active); with SK-MEL-2 melanoma, 17.1%; in the assay on EKVX NSCLC, 52.6%; with SN12C renal, 19.3%; in the assay with UO-31 renal, 30.2%. Besides, the growth with TK-10 renal is -46.8% (active); with ACHN renal, 15%; with CAKI-1 renal it was 67.4%; in the assay on A498 renal, 53.7%; with CCRF-CEM leukemia it was -34% (active); in the assay on MOLT-4 leukemia it was -23.5% (active).

Consider `CCCCCCCCCCCCCCCCCCNC(=O)[C@H]1CSC(c2ccc(OC)cc2O)N1` (stereo partly specified), for which the growth in the assay on HCT-15 colon is 80.7%; in the assay with HT29 colon, 45.3%; in the assay with SNB-19 CNS, 81.2%; in the assay with U251 CNS, 63.9%; in the assay with PC-3 prostate, 69.7%; in the assay with SK-MEL-5 melanoma, 93.1%. Moreover, the growth is 74.9% in the assay with UACC-62 melanoma; 50.5% with SK-MEL-28 melanoma; 75.6% with SK-MEL-2 melanoma; 102% in the assay with EKVX NSCLC; 14.3% in the assay on SN12C renal; 53.5% in the assay with UO-31 renal. In addition, the growth was 94.7% in the assay on TK-10 renal; 88.1% with ACHN renal; 89.8% with CAKI-1 renal; 81.3% in the assay on A498 renal; 6.93% (active) with CCRF-CEM leukemia; 17.3% in the assay on MOLT-4 leukemia.

Regarding `O=C(Nc1cccc(-n2cc(-c3ccncc3)c(-c3ccc(Cl)c(O)c3)n2)c1)c1ccccc1`, the growth in the assay on HCT-15 colon is 58.2%; in the assay on HT29 colon, 53.5%; with SNB-19 CNS it was 99.7%; with U251 CNS it was 75.4%; with PC-3 prostate it was 50.3%; with SK-MEL-5 melanoma it was 59.4%. Also, the growth in the assay on UACC-62 melanoma is 68.3%; in the assay with LOX IMVI melanoma, 68.5%; with SK-MEL-2 melanoma, 67.9%; with SN12C renal it was 79.3%; in the assay on UO-31 renal, 83.1%; with TK-10 renal, 109%. The growth with ACHN renal was 53.2%; in the assay on CAKI-1 renal, 90.3%; with A498 renal, 72.3%; in the assay with CCRF-CEM leukemia, 67.5%; in the assay with MOLT-4 leukemia it was 69.5%.

Regarding `N=C(N)c1ccc(-c2ccc(-c3ccc(-c4cccs4)s3)s2)cc1`, the growth in the assay with HCT-15 colon is 101%; with HT29 colon, 95%; with SNB-19 CNS, 97.5%; in the assay with U251 CNS, 91.2%; with PC-3 prostate, 89%; in the assay with SK-MEL-5 melanoma, 91.4%. For the same molecule, the growth was 93.3% in the assay with UACC-62 melanoma; 102% in the assay on SK-MEL-28 melanoma; 108% with SK-MEL-2 melanoma; 90.1% in the assay on EKVX NSCLC; 93.7% with SN12C renal; 93% in the assay on UO-31 renal. The growth was 95.3% in the assay on TK-10 renal; 102% with ACHN renal; 106% in the assay on CAKI-1 renal; -47.8% (active) with CCRF-CEM leukemia; 98% in the assay with MOLT-4 leukemia.

With `Cc1[nH]c2ccc(F)cc2c1CCNC(=O)C1CCN(C(=O)c2ccccc2)CC1`, the growth in the assay with HCT-15 colon was 94.4% [25 µM]; in the assay with HT29 colon it was 95.2% [25 µM]; in the assay on SNB-19 CNS, 86.3% [25 µM]; with U251 CNS, 90.7% [25 µM]; with PC-3 prostate, 71% [25 µM]; with SK-MEL-5 melanoma, 76% [25 µM]. Further, the growth in the assay on UACC-62 melanoma was 82.5% [25 µM]; in the assay with SK-MEL-28 melanoma it was 96.4% [25 µM]; in the assay on SK-MEL-2 melanoma, 98.9% [25 µM]; with EKVX NSCLC, 77.9% [25 µM]; in the assay on SN12C renal it was 94.5% [25 µM]; with UO-31 renal it was 67.6% [25 µM]. For the same molecule, the growth was 91.1% [25 µM] with TK-10 renal, 68.2% [25 µM] in the assay with CAKI-1 renal, 56.2% [25 µM] with A498 renal and 88% [25 µM] in the assay on MOLT-4 leukemia.

For `Fc1ccc(Nc2nc(NCCNc3ccnc4cc(Cl)ccc34)nc(N3CCOCC3)n2)cc1`, the growth is 10.5% in the assay with HCT-15 colon; -45.5% (active) in the assay with HT29 colon; 86.7% in the assay on SNB-19 CNS; 39% with U251 CNS; 38.2% with PC-3 prostate; 43.2% in the assay on SK-MEL-5 melanoma. Moreover, the growth in the assay with UACC-62 melanoma is 47.7%; in the assay on LOX IMVI melanoma it was 15.5%; in the assay on SK-MEL-2 melanoma it was 50.7%; with SN12C renal, 63.8%; with UO-31 renal, 45.2%; in the assay on TK-10 renal, 86.2%. Besides, the growth in the assay on ACHN renal was 55.4%; with CAKI-1 renal, 76.9%; in the assay on A498 renal it was 8.73% (active); with CCRF-CEM leukemia, 49.1%; in the assay on MOLT-4 leukemia it was 25.2%.

In the case of `CCCCCCN1CSC(=S)N(CCCCCC)C1`, the growth with HCT-15 colon is 103%; with HT29 colon, 115%; in the assay on SNB-19 CNS it was 106%; with U251 CNS, 103%; with PC-3 prostate, 83.6%; in the assay with SK-MEL-5 melanoma, 94.5%. In addition, the growth was 95.3% with UACC-62 melanoma; 102% in the assay on SK-MEL-28 melanoma; 124% in the assay on SK-MEL-2 melanoma; 91.7% with EKVX NSCLC; 104% in the assay with SN12C renal; 79.3% with UO-31 renal. For the same molecule, the growth in the assay on TK-10 renal is 111%; in the assay with ACHN renal, 109%; in the assay on CAKI-1 renal, 81.3%; with A498 renal, 94.2%; in the assay on CCRF-CEM leukemia it was 88.2%; in the assay with MOLT-4 leukemia, 107%.

As for `CC1CN(c2oc(-c3ccccc3)nc2C#N)CC(C)O1` (stereo unspecified), the growth was 103% with HCT-15 colon; 106% in the assay with HT29 colon; 100% in the assay on SNB-19 CNS; 103% in the assay with U251 CNS; 102% in the assay with PC-3 prostate; 93.1% with SK-MEL-5 melanoma. The growth with UACC-62 melanoma was 97%; with SK-MEL-28 melanoma, 104%; in the assay on SK-MEL-2 melanoma, 102%; with EKVX NSCLC, 92.6%; with SN12C renal, 97.9%; in the assay with UO-31 renal, 95.2%. Besides, the growth was 116% in the assay with TK-10 renal; 103% with ACHN renal; 87% in the assay with CAKI-1 renal; 93.8% in the assay on A498 renal; 104% with CCRF-CEM leukemia; 103% with MOLT-4 leukemia.
